From ChEMBL document CHEMBL4513216, “Probing the Open Global Health Chemical Diversity Library for Multistage-Active Starting Points for Next-Generation Antimalarials” (ACS Infect Dis, 2020) come the findings set out here.

Among all 69,000 compounds or so, about 8,600 (12%) showed an effect of 50% or more. The full list was thinned out, with strong results kept by preference.

This assay deals with Plasmodium berghei. As to the kind of experiment: Screen against P. berghei liver stage (PbLuc), transformed with Luciferase, at 10uM. In kind it is functional, HepG2. As to conditions: tested at 10 uM.
Regarding `O=C(CC1CCCC1)N1CCN2C[C@@H](CO)[C@H](c3ccccc3)[C@H]2C1`, the INHIBITION was -16.4%. In the case of `Cc1nn(C)c2nc(-c3ccccn3)nc(NCCCOC(C)C)c12` it was 5.46%; in that of `Clc1cccc(-n2cnnn2)c1N1CCOCC1`, 1.86%; in that of `Cc1nc2ccccc2nc1NCc1cccc(OCC2CCCO2)c1` (centres undefined), 83.9%. As to `NC(=O)N1CCC2(CC1)CN(c1ncccn1)CCO2`, the INHIBITION was found to be 25.2%. For the compound `CCc1ccc(C2CCCN2C(=O)Cc2ccc(NC(C)=O)cc2)o1` (centres undefined), the INHIBITION was found to be 65.8%. Turning to `CC(C)CC(NC(=O)c1ccco1)c1nc2cccnc2n1C` (centres undefined), the INHIBITION is given as 48%. In the case of `COc1cccc(Cn2cccc(C#N)c2=O)c1`, the INHIBITION worked out at 41.4%.

Take `COCCc1noc(CN2CCCC(Cn3cncn3)C2)n1` (centres undefined): the INHIBITION was -0.96%.

As for `CCc1nc(C2NC3(CCCC3)C(=O)N2CC2CC2)cs1` (centres undefined), the INHIBITION is given as 61.6%. As for `CS(=O)(=O)NCc1cccc(COC2CCCCC2)c1`, the INHIBITION is 9.63%.

For the compound `CN1CCC(CNC(=O)c2ccc3cccc(Cl)c3n2)C1` (centres undefined), the INHIBITION turned out to be 9.4%. Consider `CC(c1ccccc1Cl)N(C)Cc1nc2c(cnn2C)c(=O)[nH]1` (centres undefined), for which the INHIBITION was determined as 16.165%.

Take `CN(C)Cc1cncc2c1CCN(CC(=O)N(C)C)C2`: the INHIBITION is on record as 72%. For the compound `O=c1[nH]c2nc(NC3CC3)ncc2c(=O)n1-c1ccc(F)cc1`, the INHIBITION is 13.8%.

As to `CSCC(=O)N1CCc2nc(C)nc(NCc3ccccc3)c2CC1`, the INHIBITION is on record as 37.3%.

Consider `CC(C)(C)NC(=O)CCn1ncc2c(Cl)cccc21`, for which the INHIBITION is reported as 47.4%. With `Cc1nc2n(n1)CC(NCC(=O)Nc1cc(C)on1)CC2` (centres undefined), the INHIBITION was determined as 7.08%.

With `Cc1nccc(C(=O)NC(COCC(C)C)c2ccco2)n1` (centres undefined), the INHIBITION is -19.4%. Take `O=C(CCc1ccccc1)N1C[C@@H]2CN(Cc3ccoc3)CCO[C@@H]2C1`: the INHIBITION is 29.9%. As for `COc1ccccc1CN1CCC2(CC1)CC(Oc1ccccn1)CO2` (centres undefined), the INHIBITION was 14.2%.

For the compound `N#Cc1cccc(N2CCC(CO)(CCOc3ccccc3)CC2)n1`, the INHIBITION worked out at 17.4%. As for `O=C(CCc1ccsc1)NCc1ccnc(OC2CCOCC2)c1`, the INHIBITION was found to be -8.91%. In the case of `CC1(c2ncc(CN3CCN(c4ccccn4)CC3)cn2)CCCCO1` (centres undefined), the INHIBITION was -16.85%. Regarding `Cc1cc(NCCOCCS(C)(=O)=O)nc2ccccc12`, the INHIBITION was 46.6%. For `COc1ccc(CCn2cnc(C#N)n2)cc1`, the INHIBITION is -7.46%. Consider `Cc1nnc(SCc2cc(=O)n3c4c(sc3n2)CCCC4)[nH]1`, for which the INHIBITION was determined as 25.8%. With `O=C(COC1CCCC1)NCCc1nc(-c2ccccn2)cs1`, the INHIBITION was determined as 30.8%.

As to `CN1[C@@H](c2ccccc2)[C@@H](C(=O)NCC2CCOCC2)C[C@@]1(C)C(=O)O`, the INHIBITION came out at 41.5%. Turning to `Cc1cccc(CN2CC[C@@H]3[C@@H]2CCN3C(=O)c2cnoc2C)n1`, the INHIBITION is -17%. For `O=C(c1cnccn1)N1CCCC2(CCCN2Cc2cccnc2)C1` (centres undefined), the INHIBITION is -8.85%. Consider `c1cnc2c(C3CCN(Cc4ccsc4)CC3)n[nH]c2n1`, for which the INHIBITION was found to be 64.8%.

Regarding `CN(C)c1ccc(C(=O)NCc2ccc(N3CCOCC3)cc2)cn1`, the INHIBITION was 12%. In the case of `O=C(Nc1ccccc1)[C@H]1C[C@H]2CN(S(=O)(=O)C3CC3)C[C@@H]1O2` it was 30.3%.

For the compound `O=C(c1cscn1)N1CCC2(CN(Cc3nccs3)C2)C1`, the INHIBITION turned out to be 15.9%. On to `Cc1cccc(C(C)CNC(=O)N2CCC3(C2)OCCO3)c1` (centres undefined), for which the INHIBITION worked out at 52.6%. In the case of `Cc1ccc(C)c(NS(=O)(=O)c2cc3c(c(C(=O)O)c2)OCCO3)c1`, the INHIBITION is given as 38.8%. Consider `CC(C)COc1ccccc1C(N)CC(C)C` (centres undefined), for which the INHIBITION is listed as 30.9%. The result for `CCC(O)CN(c1ccccc1)S(=O)(=O)c1cnc(C)s1` (centres undefined) reads 37.8%.

As for `Cc1cc(C(=O)N2CCCC(C(=O)c3cccs3)C2)c(=O)[nH]c1C` (centres undefined), the INHIBITION is on record as 33.3%. Take `CC(=O)N1CC2(CCN(Cc3ccc(Cl)cc3)C2)Cc2ccccc21` (centres undefined): the INHIBITION was determined as 57.3%. Take `Cc1nn(C)c2nc(N3CCCCC3c3cccnc3)sc12` (centres undefined): the INHIBITION is 33.1%. As to `Cc1occc1C(=O)N1CCOCC2(CCN(Cc3nccs3)C2)C1` (centres undefined), the INHIBITION was 18.5%. In the case of `CCNC(=O)C1CCN(Cc2csc(-c3ccc(C)o3)n2)CC1` it was 20.2%; in that of `Cc1nc2ccccc2nc1CN1CCOC(Cn2cccn2)C1` (centres undefined), 26.5%. In the case of `Cc1cnc(N2CCOC3(CCCN(C)C3)C2)nc1` (centres undefined), the INHIBITION is listed as 52.3%. Regarding `CC(C)NC(=O)NCc1ccc(C(=O)NC(C)Cn2cccn2)cc1` (centres undefined), the INHIBITION amounted to 3.73%.

With `O=C(c1ccc2c(c1)[nH]c(=O)n2C1CCCC1)N1CCSCC1`, the INHIBITION is reported as -6.72%.

For the compound `Cc1nn(C)c2c(NCc3ccccc3F)nc(C3CC3)nc12`, the INHIBITION is recorded as 75.1%.

`CN(C)c1ccc(NC(=O)c2ccnn2C)nc1`: the INHIBITION was determined as -62.7%. In the case of `O=C(c1cc[nH]n1)N1CCc2cc(Br)sc2C1` it was 24.2%; in that of `Cc1cc(NC(=O)CCN2CCCC2Cn2cccn2)no1` (centres undefined), 31.9%. For `CN1[C@H](CO)C[C@H](CNCc2ccc(Cl)c(F)c2)[C@@H]1c1ccccc1F`, the INHIBITION is 53.5%.

`CCC1=N[C@@]2(CC[C@@H]3CN(C(=O)NCc4ccccc4C)C[C@@H]32)C(=O)N1`: the INHIBITION came out at 70.7%. In the case of `CNS(=O)(=O)c1ccc(CN2CCCN(CC(C)C)CC2)cc1`, the INHIBITION is 34.1%. `CC1CCN(CCNC(=O)C(C)n2cncn2)CC1` (centres undefined): the INHIBITION came out at 22.3%. As for `CC(C)SCC(=O)N1CCCn2nc(C(=O)Nc3ccccc3)cc2C1`, the INHIBITION is reported as -59.9%.

In the case of `CCOc1cc(F)ccc1NC(=O)NCC(c1cnn(C)c1)N(C)C` (centres undefined), the INHIBITION is reported as 44.9%. `Cc1ccc(C(=O)N2CCC3(CC2)COC(COc2ccccn2)C3)o1` (centres undefined): the INHIBITION amounted to -9.1%. As to `CN(Cc1noc(C2CC2)n1)C1CCN(Cc2ccc(F)c(F)c2)C1` (centres undefined), the INHIBITION was -19.945%. On to `CCOc1ncccc1NC(=O)NC1CCN(C(C)=O)CC1`, for which the INHIBITION was 5.7%. The result for `CC(C)N1CCC(Nc2ccn(Cc3ccccn3)n2)C1=O` (centres undefined) reads 38.7%; that for `CC(C)N(C)CCNC(=O)N1CCN(Cc2ccon2)CC1`, -0.514%; that for `CCNc1nc(-c2cccnc2)c(-c2ccnc(N3CCCC3)n2)s1`, 48.6%. On to `Cc1nn(C)cc1CN(C)C(=O)c1cnccn1`, for which the INHIBITION is on record as 8.7%.

For the compound `CN(C(=O)CN1CCC(NC(=O)c2cccs2)CC1)c1ccccc1`, the INHIBITION was 16.9%. The result for `CCCNc1ncc(-c2cc(C3CC3)nc(N)c2C#N)cn1` reads 34.4%; that for `Cc1ccc(-c2nnc(C(C)N3CCc4cncnc4C3)o2)cc1` (centres undefined), 22.1%; that for `CCn1cncc1-c1nc2c([nH]1)CC(C)(C)CNC2=O`, -23.2%. In the case of `Cc1cc(N2CCC(N(C)C(=O)Nc3ccccc3)CC2)nc(C)n1` it was 4.71%; in that of `COCC1CN(C(=O)CNC(C)=O)Cc2ncnn2C1` (centres undefined), 6.8%.

Turning to `Cn1nc(C(=O)NC2CCCCC2)cc1NC(=O)C1CC1`, the INHIBITION is given as 53.5%. On to `CCCC(=O)N(C)Cc1nc(N2CCCC2)ncc1-c1ccncc1`, for which the INHIBITION amounted to 14.855%. On to `CC(Nc1nc2c(cnn2C)c(=O)[nH]1)c1ccccn1` (centres undefined), for which the INHIBITION is reported as 30.9%. Consider `CSCCC(=O)N1CCCC(n2ccnc2)C1` (centres undefined), for which the INHIBITION turned out to be -6.14%. Turning to `C=Cn1ncc(CN2CCc3nc(-c4ccncc4)nc(O)c3C2)c1C`, the INHIBITION is 17.1%.

With `c1cncc(CN2CCCC(c3nnc(-c4cnccn4)o3)C2)c1` (centres undefined), the INHIBITION was -22.6%. In the case of `CC(C)c1cc(C(=O)N2C[C@@H]3CC[C@H]2CN(Cc2ccccn2)C3)no1` it was 41.8%; in that of `COCCC(=O)N1CCCC2(CCC(=O)N2CCOC)CC1` (centres undefined), 54.9%. As to `Cc1cn2c(n1)C(CNCC1=Cc3cc(Cl)ccc3OC1)CCC2` (centres undefined), the INHIBITION is listed as 90.2%. In the case of `O=C(CCN1C[C@@H]2CC[C@H]1CN(c1ncccn1)C2)NCc1ccco1` it was 6.67%; in that of `CNC(=O)COc1ccc(CNc2c(Cl)cccc2C#N)cc1`, 60.1%; in that of `COc1c(C(=O)NCc2cccnc2)nnn1Cc1ccccc1`, 2.69%. As to `Cc1cccc(C2(NC(=O)CCCn3cncn3)CCCC2)c1`, the INHIBITION is given as 57.3%.

For `Cc1nc(N2CCCC2)nc2c1CCN(C(=O)C1CCC1)CC2`, the INHIBITION was found to be -21.1%. Turning to `CCN1c2ccc(-c3cncn3CC(=O)NC(C)(C)C)cc2CC1C` (centres undefined), the INHIBITION came out at 59.3%. `CN(C)CC(=O)N1CCN(CC(O)c2ccc(F)cc2)CC1` (centres undefined): the INHIBITION is -11.4%. In the case of `CCc1ccc(C2CCCCCN2C(=O)CNC(=O)C2CC2)o1` (centres undefined) it was 63.7%; in that of `CC(=O)NCC(=O)N1CCc2c(CNc3ncccn3)cncc2C1`, -2.17%; in that of `Cc1cc(C(=O)NCCN2CCCCC2)nn1C(C)(C)C`, -22.3%. For `COCC1CC2(CCN(Cc3ccncc3)CC2)CN1C(C)C` (centres undefined), the INHIBITION is reported as 12.6%. The result for `CN(C)C(=O)c1cccnc1N1CCOC(c2ccc(Cl)cc2)C1` (centres undefined) reads 55%; that for `Cc1c(Cl)cccc1NC(=O)CN(Cc1cccnc1)C(C)C`, 73.2%. `CNC(=O)C1CCN(Cc2nc(-c3ccc(SC)cc3)oc2C)C1` (centres undefined): the INHIBITION is reported as -2.5%. Turning to `COCC(=O)N[C@H](C(=O)NC(C)c1cccc(C)c1C)C(C)C` (some centres undefined), the INHIBITION amounted to 28.7%. Regarding `CCN1CC2(CCN(CCOc3ccc(F)cc3)CC2)CC1=O`, the INHIBITION is recorded as 0.868%.

For the compound `CC(C)c1nc(CN(C)C2CCN(Cc3nnc(C4CC4)o3)C2)no1` (centres undefined), the INHIBITION was found to be -25.9%. Turning to `CCS(=O)(=O)c1ccc(N2CCC(NC(=O)c3cnn(C)c3)CC2)cc1`, the INHIBITION is reported as 43.4%. `Cc1nnsc1CN1C[C@@H]2CC[C@H]1CN(Cc1ccc(F)cc1)C2`: the INHIBITION was 29.1%. In the case of `CC(=O)Nc1cccc(OCCNC(=O)N(C)Cc2ccco2)c1` it was -52.9%; in that of `CCn1c(O)c(C(C)=O)c2cc(C)ccc21`, 33.4%; in that of `CN(C)Cc1cc(=O)n2c(n1)CN(C(=O)Cc1ccsc1)CCC2`, 33.5%. `OCCN1CCN(Cc2cnc3c(-c4ccccc4)cnn3c2)CC1`: the INHIBITION was 44.8%.

Consider `COCCn1ccc(=O)c(OCC(=O)Nc2cccc(Cl)c2)c1C`, for which the INHIBITION is recorded as -21.2%.
